From PubChem BioAssay (Tox21)
Records with an inconclusive call do not appear. Calls of active or inactive are those of the source. Unless noted, calls come from the whole dose curve; as a rule, active = well fitted curve in the direction sought with a large enough effect in the repeat runs; inconclusive = weak or mixed curves; inactive = no such curve, though single readings can be large; an effect the other way counts as inactive or inconclusive.

Columns and labels:
[1] = qHTS assay to identify small molecule antagonists of the peroxisome proliferator-activated receptor delta (PPARd) signaling pathway - cell viability counter screen (AID 743213); note: nearly all actives have a fitted effect of over 50% in size; note: potency is the fitted concentration of half-maximal effect
Summary of the method: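 Cytotoxicity counter screen: CellTiter-Glo luminescence read 30 min after addition, in the same wells as the reporter assay. There, PPARd UAS-bla HEK293H cells (3000/well) were treated 17 h at 37 C with compound and 300 nM L165041.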

[2] = qHTS assay to identify small molecule agonists of the farnesoid-X-receptor (FXR) signaling pathway - cell viability counter screen (AID 743218); note: nearly all actives have a fitted effect of over 45% in size; note: potency is the fitted concentration of half-maximal effect
Summary of the method: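 Viability counter screen in the same wells: CellTiter-Glo luminescence, 30 min room-temperature incubation, measured after the beta-lactamase read. Cells were GeneBLAzer FXR-UAS-bla HEK 293T, compound-treated 16 h at 37C.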

[3] = target: Bile acid receptor (Homo sapiens) (UniProt Q96RI1); experiment: qHTS assay to identify small molecule agonists of the farnesoid-X-receptor (FXR) signaling pathway (AID 743220; active = well fitted activation curve with a large enough effect in the signal ratio in the repeat runs, not every such curve was filed as active; the % refers to the signal ratio)
Summary of the method: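 FXR-UAS-bla HEK 293T cells carrying a UAS-driven beta-lactamase reporter were plated for 5 h at 37C/5% CO2, then exposed to DMSO-dissolved Tox21 10K compounds for 16 h at 37C. A LiveBLAzer B/G FRET substrate was loaded for 2 h at room temperature before fluorescence reading.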

[4] = qHTS assay to identify small molecule antagonists of the farnesoid-X-receptor (FXR) signaling pathway - cell viability counter screen (AID 743221; active = well fitted cell-killing curve with a large enough effect in the repeat runs, not every such curve was filed as active; note: nearly all actives have a fitted effect of over 50% in size; note: potency is the fitted concentration of half-maximal effect)
Summary of the method: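 Here viability was scored by luminescence after CellTiter-Glo addition to wells already read for beta-lactamase. Prior treatment: compound plus CDCA (50 uM final), 16 h, 37 C, HEK 293T FXR-bla cells.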

[5] = qHTS assay to identify small molecule agonists of the vitamin D receptor (VDR) signaling pathway - cell viability counter screen (AID 743224); note: nearly all actives have a fitted effect of over 50% in size; note: potency is the fitted concentration of half-maximal effect
Summary of the method: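 Counter screen run in the same wells as the VDR-bla reporter assay: CellTiter-Glo luminescence, 30 min at room temperature, after 16 h compound treatment at 37C of cells pre-plated for 4 h.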

[6] = qHTS assay to identify small molecule antagonists of the vitamin D receptor (VDR) signaling pathway - cell viability counter screen (AID 743225); note: nearly all actives have a fitted effect of over 50% in size; note: potency is the fitted concentration of half-maximal effect
Summary of the method: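 Compounds were pinned onto VDR-bla HEK 293T cells together with 1-alpha,25-dihydroxyvitamin D3 at 3 nM final. After 16 h at 37C and 5% CO2 plus the reporter readout, cell viability was measured by CellTiter-Glo luminescence (30 min, room temperature).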

[7] = qHTS assay to identify small molecule agonists of the endoplasmic reticulum stress response signaling pathway (AID 1159516; active = well fitted activation curve with a large enough effect in the signal ratio in the repeat runs, not every such curve was filed as active; the % refers to the signal ratio)
Summary of the method: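 Ratiometric FRET readout (405 nm excitation; 460 and 530 nm emission) of a beta-lactamase gene driven by the ER stress response element, after 2 hr substrate loading. HeLa ESRE-bla cells were seeded overnight and treated with compounds for only 5 hr at 37 C.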

[8] = qHTS assay to identify small molecule agonists of the endoplasmic reticulum stress response signaling pathway - cell viability counter screen (AID 1159517; calls by dose curve)
Summary of the method: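 After overnight attachment, ESRE-bla HeLa cells were treated with Tox21 library compounds for 5 hr. CellTiter-Glo luminescence, read 30 min post-addition at room temperature, reported viability.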

[9] = target: Nuclear receptor ROR-gamma (Homo sapiens) (UniProt P51449); experiment: qHTS assay to identify small molecule antagonists of the retinoid-related orphan receptor gamma (ROR-gamma) signaling pathway (AID 1159521; note: nearly all actives have a fitted effect of over 50% in size; note: potency is the fitted concentration of half-maximal effect)
Summary of the method: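 Test compounds were applied to Tet-on RORγ CHO cells 2 h ahead of doxycycline hyclate (1 uM final). Luciferase reporter activity was quantified by luminescence after 16 h at 37 C and 5% CO2.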

[10] = qHTS assay to identify small molecule agonists of the RXR signaling pathway - cell viability counter screen (AID 1159529); note: nearly all actives have a fitted effect of over 50% in size; note: potency is the fitted concentration of half-maximal effect
Summary of the method: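 Compounds dissolved in DMSO were pinned onto HEK 293T cells carrying a beta-lactamase reporter under RXR-alpha control and incubated 16 hr. Cytotoxicity was then quantified by CellTiter-Glo luminescence.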

[11] = target: Peroxisome proliferator-activated receptor delta (Homo sapiens) (UniProt Q03181); experiment: qHTS assay to identify small molecule agonists of the peroxisome proliferator-activated receptor delta (PPARd) signaling pathway (AID 743212; calls by dose curve;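 note: HEK293H cells with PPARd UAS beta-lactamase reporter GeneBLAzer system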)
Summary of the method: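 Steps: seed PPARd-bla HEK293H cells; incubate 5 h, 37 C, 5% CO2; add compounds in DMSO; incubate, 37 C; add LiveBLAzer B/G FRET substrate; hold 2 h at room temperature; measure fluorescence.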

[12] = target: Peroxisome proliferator-activated receptor delta (Homo sapiens) (UniProt Q03181); experiment: qHTS assay to identify small molecule antagonists of the peroxisome proliferator-activated receptor delta (PPARd) signaling pathway (AID 743215; active = well fitted inhibition curve with a large enough effect in the signal ratio in the repeat runs, not every such curve was filed as active; the % refers to the signal ratio;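 note: cells stimulated with agonist L165041 at 300 nM final during compound exposure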; note: potency is the fitted concentration of half-maximal effect)
Summary of the method: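 Agonist L165041 (300 nM final) added with compound to PPARd-bla HEK293H UAS-bla reporter cells; 17 h incubation at 37 C. Read-out: LiveBLAzer FRET substrate, 2 h at room temperature, fluorescence intensity.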

[13] = target: Bile acid receptor (Homo sapiens) (UniProt Q96RI1); experiment: qHTS assay to identify small molecule antagonists of the farnesoid-X-receptor (FXR) signaling pathway (AID 743217; active = well fitted inhibition curve with a large enough effect in the signal ratio in the repeat runs, not every such curve was filed as active; the % refers to the signal ratio; note: potency is the fitted concentration of half-maximal effect)
Summary of the method: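 Antagonist mode: chenodeoxycholic acid at 50 uM final stimulates a UAS-driven beta-lactamase reporter in HEK 293T FXR-bla cells during 16 h, 37C compound exposure. Read-out is FRET substrate fluorescence after 2 h at room temperature.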

[14] = target: Vitamin D3 receptor (Homo sapiens) (UniProt P11473); experiment: qHTS assay to identify small molecule agonists of the vitamin D receptor (VDR) signaling pathway (AID 743222; calls by dose curve)
Summary of the method: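 Agonist mode, beta-lactamase reporter: fluorescence from LiveBLAzer B/G FRET substrate (2 h, room temperature) read after 16 h compound treatment at 37 C of VDR-bla cells, which were pre-incubated 4 h after seeding.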

[15] = qHTS assay to identify small molecule antagonists of the retinoid-related orphan receptor gamma (ROR-gamma) signaling pathway - cell viability counter screen (AID 1159520); note: nearly all actives have a fitted effect of over 50% in size
Summary of the method: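 Cytotoxicity was read from cellular ATP (CellTiter-Glo luminescence) after 16 hr at 37 C with 1 uM doxycycline induction. The inducer was added 2 hr after compound transfer to Tet-on ROR gamma CHO cells.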

[16] = qHTS assay to identify small molecule agonists of the AP-1 signaling pathway - cell viability counter screen (AID 1159525; calls by dose curve; note: nearly all actives have a fitted effect of over 55% in size; note: potency is the fitted concentration of half-maximal effect)
Summary of the method: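 Intracellular ATP by Cell Titer Glo luminescence (30 min, RT) in the same ME-180 AP-1-bla wells after the 5 h compound exposure at 37 °C. Normalised to tetra n-octyl ammonium bromide and DMSO controls.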

[17] = qHTS assay to identify small molecule agonists of the AP-1 signaling pathway (AID 1159526; calls by dose curve; note: potency is the fitted concentration of half-maximal effect)
[18] = qHTS assay to identify small molecule antagonists of the retinoid acid receptor (RAR) signaling pathway - cell viability counter screen (AID 1159551); note: nearly all actives have a fitted effect of over 35% in size; note: potency is the fitted concentration of half-maximal effect
Summary of the method: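 Cytotoxicity counter screen: ATP content quantified by CellTiter-Glo luminescence in C3RL4 cells treated 6 hr at 37 C with compound and retinol (1 uM final). Cells plated at 1,000/well and cultured overnight before dosing.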

[19] = target: Vitamin D3 receptor (Homo sapiens) (UniProt P11473); experiment: qHTS assay to identify small molecule antagonists of the vitamin D receptor (VDR) signaling pathway (AID 743223; active = well fitted inhibition curve with a large enough effect in the signal ratio in the repeat runs, not every such curve was filed as active; the % refers to the signal ratio)
Summary of the method: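 Inhibition of agonist-driven VDR signalling is scored in VDR-bla cells: 3 nM final 1alpha,25-dihydroxyvitamin D3 plus compound, 16 h at 37C, then beta-lactamase detection by FRET substrate fluorescence after 2 h.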

[20] = target: Retinoic acid receptor RXR-alpha (Homo sapiens) (UniProt P19793); experiment: qHTS assay to identify small molecule agonists of the RXR signaling pathway (AID 1159527; calls by dose curve; note: nearly all actives have a fitted effect of over 35% in size)
Summary of the method: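 Using 9-cis retinoic acid as the reference agonist, chemicals were tested in HEK 293T cells […] for 16 hr; substrate loading lasted 2 hr at room temperature.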

Measured: Potency

Vitamin D3 receptor (Homo sapiens), sequence (P11473 whole entry, looked up): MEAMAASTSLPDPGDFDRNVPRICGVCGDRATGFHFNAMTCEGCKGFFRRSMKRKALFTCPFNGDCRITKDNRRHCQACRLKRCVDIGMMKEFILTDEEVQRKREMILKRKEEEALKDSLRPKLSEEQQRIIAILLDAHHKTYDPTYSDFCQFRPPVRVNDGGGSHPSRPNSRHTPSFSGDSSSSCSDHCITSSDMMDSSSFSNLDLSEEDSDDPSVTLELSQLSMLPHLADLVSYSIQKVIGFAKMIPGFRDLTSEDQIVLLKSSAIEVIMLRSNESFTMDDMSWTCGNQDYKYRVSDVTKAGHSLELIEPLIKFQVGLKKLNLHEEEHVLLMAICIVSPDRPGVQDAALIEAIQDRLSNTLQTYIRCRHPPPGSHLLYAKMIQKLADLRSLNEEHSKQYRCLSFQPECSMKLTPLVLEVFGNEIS
Bile acid receptor (Homo sapiens), sequence (Q96RI1 whole entry, looked up): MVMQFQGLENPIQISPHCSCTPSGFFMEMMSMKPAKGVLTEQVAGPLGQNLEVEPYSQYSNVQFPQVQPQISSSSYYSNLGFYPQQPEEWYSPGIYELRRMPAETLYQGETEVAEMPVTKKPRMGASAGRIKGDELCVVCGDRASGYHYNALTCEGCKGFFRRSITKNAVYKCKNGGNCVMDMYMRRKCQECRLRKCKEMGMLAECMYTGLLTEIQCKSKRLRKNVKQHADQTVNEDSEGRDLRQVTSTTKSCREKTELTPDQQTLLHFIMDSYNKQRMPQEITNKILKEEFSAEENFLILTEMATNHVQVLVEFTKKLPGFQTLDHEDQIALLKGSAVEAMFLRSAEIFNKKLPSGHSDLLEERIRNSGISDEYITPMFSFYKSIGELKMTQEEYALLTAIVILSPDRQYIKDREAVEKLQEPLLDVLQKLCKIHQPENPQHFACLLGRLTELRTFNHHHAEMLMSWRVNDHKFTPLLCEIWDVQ
Peroxisome proliferator-activated receptor delta (Homo sapiens), sequence (Q03181 whole entry, looked up): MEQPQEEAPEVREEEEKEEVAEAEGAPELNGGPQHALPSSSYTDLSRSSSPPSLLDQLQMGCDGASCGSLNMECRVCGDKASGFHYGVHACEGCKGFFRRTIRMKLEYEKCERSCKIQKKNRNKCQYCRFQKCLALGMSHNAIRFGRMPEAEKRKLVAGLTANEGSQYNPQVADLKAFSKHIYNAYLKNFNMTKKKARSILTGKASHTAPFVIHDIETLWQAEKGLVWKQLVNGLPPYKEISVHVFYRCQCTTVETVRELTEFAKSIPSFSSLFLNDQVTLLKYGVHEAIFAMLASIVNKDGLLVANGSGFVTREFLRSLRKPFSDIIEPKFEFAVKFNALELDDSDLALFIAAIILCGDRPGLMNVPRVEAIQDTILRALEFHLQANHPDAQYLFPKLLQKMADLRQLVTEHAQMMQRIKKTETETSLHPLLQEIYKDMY
Retinoic acid receptor RXR-alpha (Homo sapiens), sequence (P19793 whole entry, looked up): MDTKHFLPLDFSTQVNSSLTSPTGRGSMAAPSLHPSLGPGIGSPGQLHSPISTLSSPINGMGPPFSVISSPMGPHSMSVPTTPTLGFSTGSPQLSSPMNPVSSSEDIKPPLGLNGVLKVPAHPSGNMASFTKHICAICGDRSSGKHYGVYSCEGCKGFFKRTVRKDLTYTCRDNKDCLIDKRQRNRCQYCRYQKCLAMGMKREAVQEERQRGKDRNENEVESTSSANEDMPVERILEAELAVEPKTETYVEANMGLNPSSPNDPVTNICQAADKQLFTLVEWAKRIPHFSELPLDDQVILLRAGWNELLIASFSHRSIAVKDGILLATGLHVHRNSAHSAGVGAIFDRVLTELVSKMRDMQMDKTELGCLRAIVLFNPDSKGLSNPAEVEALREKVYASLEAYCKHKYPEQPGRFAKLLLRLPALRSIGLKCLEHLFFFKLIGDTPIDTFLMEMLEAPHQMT

Cc1cccc(C)c1NC(=O)CN1CCN(CCCC(c2ccc(F)cc2)c2ccc(F)cc2)CC1
active: [1] 21.1 µM | [2] 26.6 µM | [4] 29.8 µM | [5] 29.8 µM | [6] 23.9 µM | [9] 21.1 µM | [10] 21.3 µM
inactive: [3] | [7] | [8]

O=Cc1ccc(F)cc1
not listed: [8] | [19] | [20]
inactive: all other assays above

NC(=O)c1ccccc1N
not listed: [3] | [13] | [15] | [16]
inactive: all other assays above

CCN(CC)CCCN(c1ccccc1)C1Cc2ccccc2C1
inactive: [11] | [12] | [2] | [4] | [14] | [19] | [7] | [8] | [15] | [16]

CCO[Si](CCCSSSSCCC[Si](OCC)(OCC)OCC)(OCC)OCC
inactive: [1] | [2] | [4] | [14] | [7] | [8] | [15] | [18]
active: [16] 24.6 µM | [10] 21.9 µM

O=C(O)CC(=O)O
not listed: [3] | [9] | [13] | [16]
inactive: all other assays above

CC(CN(C)C)CN1c2ccccc2CCc2ccccc21 (stereo not given)
active: [1] 29.8 µM | [2] 8.41 µM | [10] 9.52 µM
not listed: [4] | [5] | [9] | [11] | [16] | [17] | [20]
inactive: all other assays above

CC(=O)Oc1ccc(C2(c3ccc(OC(C)=O)cc3)Oc3ccccc3NC2=O)cc1
inactive: [11] | [3] | [4] | [5] | [6] | [7] | [8] | [15] | [17] | [10] | [18]

CC(C(O)c1ccccc1)N(C)CCOC(c1ccccc1)c1ccccc1 (stereo not given)
inactive: [12] | [3] | [14] | [19] | [7] | [8] | [18]
active: [1] 33.5 µM | [2] 15 µM

CN(Cc1cc(Br)cc(Br)c1N)C1CCCCC1
active: [5] 26.6 µM
inactive: [11] | [1] | [12] | [3] | [4] | [6] | [7] | [8] | [15]

Cc1nc(Nc2ncc(C(=O)Nc3c(C)cccc3Cl)s2)cc(N2CCN(CCO)CC2)n1
inactive: [11] | [3] | [6] | [7] | [8] | [16] | [10]
active: [12] 0.473 µM

NC(=O)C(=O)N/N=C/c1ccc([N+](=O)[O-])o1
not listed: [3] | [13] | [14] | [15] | [16] | [17] | [19] | [20]
inactive: all other assays above

[O]=[Zr]
not listed: [9] | [11] | [12] | [14] | [19] | [20]
inactive: all other assays above

CN(C)CCCN1c2ccccc2Sc2ccc(C(F)(F)F)cc21
active: [2] 11.9 µM | [17] 16.9 µM
inactive: [3] | [14] | [7] | [8] | [15] | [16] | [18]

C=CC(=C)CCC=C(C)C
inactive: [2] | [4] | [14] | [6] | [7] | [8] | [15] | [16] | [10] | [18]
active: [5] 54.9 µM

CC(C)(C)C1=CC(=O)C=C(C(C)(C)C)C1=O
not listed: [2] | [3] | [9] | [11] | [12] | [13] | [20]
inactive: all other assays above

C=C[C@](C)(O)CC[C@@H]1[C@@]2(C)CCCC(C)(C)[C@@H]2CC[C@@]1(C)O
inactive: [11] | [7] | [8]
active: [1] 34.7 µM | [13] 49 µM | [5] 43.6 µM | [6] 43.6 µM | [16] 24.5 µM | [10] 43.6 µM | [18] 61.1 µM

CCN(CC)CCOC(=O)C1(C2CCCCC2)CCCCC1
active: [10] 12 µM
inactive: [11] | [1] | [2] | [4] | [14] | [19] | [5] | [6] | [7] | [8]
